Measured values taken from PubChem BioAssay AID624418 (National Center for Advancing Translational Sciences (NCATS), 2012).
Screen size: about 410,000 compounds; about 530 (0.13%) were called active. A call without a number means that no potency is given here. Roughly 5% stayed inconclusive and do not appear here. The call rests on the fitted dose curve; in most records, active means well fitted inhibition curve with a large enough effect; inconclusive means small, poorly fitted or top-dose-only effect, or another doubt; inactive means no such curve, though single readings can be large or run the other way. Many of the other results were omitted from the sample, so actives are more common in it than they were.

Assay: qHTS of GLP-1 Receptor Inverse Agonists: Cytotox Screen;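 further: loss of luciferase light is scored as toxicity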
Conditions: HEK293 cAMP-luciferase reporter cells, luminescence, 24 h; series mostly up to 38.3 µM
Source text: The overall goal of this project was to develop a novel assay for discovering small molecule ligands for class B1 G protein-coupled receptors (GPCRs). Very few agonists (or inverse agonists) with generally weak activity for this entire group of physiologically important receptors are known to date. To establish proof-of-principle that this critical bottleneck can be overcome with a suitable screening approach, our studies focused on the class B1 receptor for glucagon-like peptide-1 (GLP-1R), a potential therapeutic target for diabetes and neurodegenerative disease.
The assay was developed using a cell-based functional readout. Toward this goal, stably transfected HEK293 cell clones were established that co-express (i) a cAMP-responsive luciferase reporter gene, and (ii) constitutively active GLP-1R that upon ligand interaction inhibit (inverse agonists) the luciferase activity. In addition, two control cell lines were developed: (i) one that express only the cAMP-responsive reporter gene to enable initial exclusion of GLP-1R independent effects of candidate probes; and (ii) one with the reported gene cloned with another constitutively active orphan receptor GPR119 to enable exclusion of GLP-1R independent inhibitor effects of candidate inverse agonists.
To that end, this assay was optimized for 1536-well format and screened against the MLSMR. Then the same collection was run in this cytotoxicity assay where inhibition was the undesired outcome.
NIH Molecular Libraries Probe Production Network [MLPCN]
NIH Chemical Genomics Center [NCGC]
PI Name: Martin Beinborn, Tufts Medical Center
Six ul of cell suspension (200 cells/uL in DMEM + 10% Nu serum + 1% pen-strep) is dispensed in a white solid 1536-well plate. The plates are incubated for 12 hours at 37 deg C at 5% CO2 followed by addition of 23 nL compounds. After 24 hr incubation at 37 deg C and 5% CO2, 3 uL of luciferase assay detection reagent is added. A luminescence read is obtained on the PerkinElmer Viewlux after 12 min incubation at room temperature.
Potency means the concentration at half of the fitted maximal effect.

SMILES | Potency
CCOc1cc(C2c3c(-c4ccc(Br)cc4)n[nH]c3C(=O)N2c2ccc(Cl)cc2)ccc1O (configuration not stated) | inactive
O=C(Cn1cnc2c(oc3ccccc32)c1=O)Nc1ccc(OC(F)(F)F)cc1 | inactive
COc1ccc(-c2nn(-c3ccccc3)cc2/C=N/Nc2ccccn2)cc1OC | 5.01 µM (active)
CCc1ccccc1NC(=O)CSc1nnc(-c2ccccc2)c(-c2ccccc2)n1 | inactive
CCc1ccc(NC(=O)c2cc(S(=O)(=O)NC3CCCCCC3)ccc2F)cc1 | inactive
COC(=O)c1ccc(NC(=O)c2cccc3c2C(=O)N(C2CCCCC2)C3)cc1 | inactive
CCOc1ccc(NC(=O)CCc2c(C)nn(-c3ccc(N4CCCC4)nn3)c2C)cc1 | inactive
CC(=O)Nc1ccc(NC(=O)CSc2nnc3c4cc(Br)ccc4n(C)c3n2)cc1 | inactive
CN(Cc1ccccc1)C(=O)c1cn(C)c2ccc(S(=O)(=O)N3CCCCC3)cc2c1=O | inactive
CC1=NN(C(=O)CCc2ccccc2O)C(O)(C(F)(F)F)C1 (configuration not stated) | inactive
Cc1ccc(NC(=O)C2CCN(S(=O)(=O)c3cc(-c4noc(C)n4)ccc3C)CC2)c(C)c1 | inactive
O=C(/C(=C/c1cccc(Cl)c1)c1nc2ccccc2[nH]1)c1ccccc1 | 10 µM (active)
Cc1cc(NC(=O)CC(C)C)cc(-c2nc3ncccc3o2)c1O | inactive
Cc1cccc(NC(=O)C2CCN(S(=O)(=O)c3c(C)noc3/C=C/c3ccco3)CC2)c1 | inactive
CCOC(=O)c1c(NC(=O)/C=C/c2ccc(OC)cc2)sc2c1CCC(C)C2 (configuration not stated) | inactive
O=C(NCC(c1ccc2c(c1)OCO2)N1CCN(c2ccccc2)CC1)C(=O)Nc1ccccc1F (configuration not stated) | inactive
CN(C)C(=S)N=c1ssc(=S)n1Cc1ccco1 | 0.316 µM (active)
CC1=NN(C(=O)Cc2ccc(C)cc2)C(O)(c2cccnc2)C1 (configuration not stated) | inactive
COc1ccc(C(=O)COC(=O)CCCC(=O)Nc2cc(C(F)(F)F)ccc2Cl)cc1 | inactive
Cc1c(C(=O)NCCN2CCOCC2)sc2nc(-c3ccc(F)cc3)cn12 | inactive
COc1ccc(-c2nn3c(-c4ccc(OC)cc4)nnc3c3ccccc23)cc1 | inactive

SMILES | Potency
Clc1ccc(CSc2nncn3c2cc2occc23)cc1 | inactive
CCCCN(CC)C(=O)c1c[nH]c2ccc(S(=O)(=O)Nc3cccc(OC)c3)cc2c1=O | inactive
CCOc1ccccc1NC(=O)C1CCCN(S(=O)(=O)c2cn(C)cn2)C1 (configuration not stated) | inactive
O=C(c1ccc(Cl)cc1)n1nc(-c2cccnc2)nc1NCc1ccc(F)cc1 | inactive
Cc1ccc2c(c1)-c1c(cnn1CC(=O)Nc1ccccc1C#N)CO2 | inactive
Cn1c(C(=O)Nc2cccc(C(F)(F)F)c2)cc2c(=O)n3ccccc3nc21 | inactive
COc1ccc(NC(=O)c2ccc3oc(=O)c(S(=O)(=O)c4ccc(F)cc4)cc3c2)c(OC)c1 | inactive
Cc1cccc(C(=O)Nc2ccc(S(=O)(=O)N3CCCCC3c3cccnc3)cc2)c1 (configuration not stated) | inactive
CCOC(=O)C1=CCC2C(=O)N(Cc3ccccc3)C(=O)C12 (configuration not stated) | inactive
Cc1ccc(Cl)cc1NC(=O)/C(C#N)=C\c1cn(Cc2ccc(F)cc2)c2ccccc12 | inactive
CCCCCc1c(-c2ccc(OC)c(OC)c2)ncn1CCc1ccccc1OC | inactive
CCc1ccc(NC(=O)Cn2c(=O)n(CCC(=O)NCc3ccc4c(c3)OCO4)c(=O)c3ccccc32)cc1 | inactive
CN(CC(=O)NCCN1CCOCC1)S(=O)(=O)c1ccc(F)cc1 | inactive
O=C(NCC12CC3CC(CC(C3)C1)C2)c1cc2nc(-c3ccccc3)cc(C(F)(F)F)n2n1 | inactive
COc1cc(/C=C2/SC(=S)N(Cc3ccccc3)C2=O)cc(OC)c1O | 10 µM (active)
COc1ccc(CCNC(=O)CCCCn2c(=O)c3ccccc3n(Cc3ccccc3)c2=O)cc1OC | inactive
COc1ccc(C)cc1N(CC(=O)N1CCC(C)CC1)S(=O)(=O)c1ccc(C)cc1 | inactive
COc1ccc(-c2cc(C(F)(F)F)n3nc(-c4ccccc4)cc3n2)cc1OC | inactive
Cc1nc(SCCOc2ccc(Cl)cc2)[nH]c(=O)c1Cc1ccccc1 | inactive
Cc1ccccc1CN1CCC(CNC(=O)c2cc3ccc4cccnc4c3[nH]2)CC1 | inactive
O=C(Nc1ccc(Br)cc1)c1ccc(Br)c(S(=O)(=O)NCc2ccccc2)c1 | inactive

SMILES | Potency
CCN1CCN(c2ncnc3c2cnn3-c2ccc(C)c(C)c2)CC1 | inactive
CCC(Sc1nc2n[nH]c(C)c2c(=N)n1-c1ccccc1Cl)C(=O)N(CC)CC (configuration not stated) | inactive
Cc1ccc(-n2c(SCC(=O)Nc3cccc(F)c3)nc3c(oc4ccccc43)c2=O)cc1C | inactive
CC(=O)OC1=C(C(C)=O)N(Cc2ccccc2)S(=O)(=O)c2ccccc21 | inactive
Cc1oc(C)c2c(=O)cc(-c3ccc4c(c3)OCO4)cc(OC(=O)c3ccc(Cl)cc3)c12 | inactive
Cc1ccc(CCNC(=O)c2ccc(CS(=O)(=O)Cc3cccc(C)c3)o2)cc1 | inactive
COc1ccc(OC)c(NC(=O)C2CCCN(S(=O)(=O)c3ccc4c(c3)CCCC(=O)N4)C2)c1 (configuration not stated) | inactive
CC(C)CN1CCC1(C)C(=O)Nc1ccc(OC(F)F)cc1 (configuration not stated) | inactive
CC(C)Oc1ccc(NC(=O)c2cc3ccccc3o2)cc1 | inactive
COc1cc(OC)cc(C(=O)NCCc2csc3nc(-c4ccccc4F)nn23)c1 | inactive
O=C(Nc1ccc(Oc2ccccc2)cc1)C1CCN(S(=O)(=O)c2ccc(Cl)cc2)CC1 | inactive
O=C(Nc1cc(C(F)(F)F)ccc1Cl)c1nc2ccccc2nc1N1CCCCC1 | inactive
Cc1cccc(NC(=O)c2ccc(F)c(S(=O)(=O)N(C)C3CCCCC3)c2)c1 | inactive
CC/C(=N\NC(=S)NC(C)C)c1ccc(OC(F)F)cc1 | 4.47 µM (active)
CC(C)N(Cc1ccccc1)C(=S)Nc1ccc(OC(F)F)cc1 | inactive
Cc1c(CNC2CCCCC2)c(C(=O)O)c(C)n1Cc1cccc(Cl)c1 | inactive
Fc1ccc(-c2nc(Nc3cccc(Cl)c3)nc3c2COc2ccccc2-3)cc1 | inactive
CSc1ccccc1-c1nnc(NC(=O)c2ccc3c(c2)OCCO3)o1 | inactive
Cc1ccc(C)c(N2CCN(C(=O)Cc3c(C(=O)O)c(C)cn3C)CC2)c1 | inactive
Cc1ccc2nc(COc3cccc(NC(=O)c4ccccc4Cl)c3)cc(=O)n2c1 | inactive
